Here are results for 38 compounds from PubChem BioAssay (Tox21).

Inconclusive results are not listed. Entries that show only a call come without a potency. Values without a mark were called inactive. Active and inactive are the calls of the source. Calls follow the shape of the dose curve; as a rule, active = well fitted curve in the direction sought with a large enough effect in the repeat runs; inconclusive = weak or mixed curves; inactive = no such curve, though single readings can be large; an effect the other way counts as inactive or inconclusive.

A short description of one test: Human pregnane X receptor (PXR) small molecule agonists, qHTS cell viability counter screen (AID 1346977). Also: nearly all actives have a fitted effect of over 50% in size. Particulars: PXR-Luc HepG2 viability, CellTiter-Fluor, 24 h; series mostly up to 92.4 µM. In a few lines:
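In each well, the PXR reporter HepG2 line was checked for viability: CellTiter-Fluor reagent added 23hr post-dosing, fluorescence read after 1hr incubation at 37C.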
A general note: Quantitative high-throughput screening tests each substance at several concentrations.
As for `CCOC(=O)c1ccc(N(C)C)cc1`, the result was inactive.
Same read-out and setting: for `C[Si](C)(C)O[Si](O)(O)O` the value was “inactive”; for `CCC(C)SSC(C)CC` (stereo not drawn), “inactive”; for `CC(C)(C)OC=O`, “inactive”.
Turning to `CCNC(=O)C(C)OC(=O)Nc1ccccc1` (stereo not drawn), the compound was classed as inactive.
On the same count and under the same terms, for `C=CCN(CC=C)CC=C` the value was “inactive”; for `COc1cc2nc(N3CCN(C(=O)C4CCCO4)CC3)nc(N)c2cc1OC` (stereo not drawn), “inactive”.
Still for that read-out and setting: for `Cc1cc(=O)oc2cc(O[C@@H]3SC[C@@H](O)[C@H](O)[C@H]3O)ccc12` the value was “inactive”.
On to `COc1ccccc1N1CCN(CC(O)COc2cc(OC)c(OC)c(OC)c2)CC1` (stereo not drawn), for which the compound was classed as inactive.
The same measure, in the same setting: for `COC(=O)N/N=C/c1c[n+]([O-])c2ccccc2[n+]1[O-]` the value was “inactive”.
For `COC(=O)c1cc(Cl)c(NC(C)=O)cc1OC`, the outcome was inactive.
In the case of `CC(=O)Nc1ccc(OCCOCCOc2ccc(NC(C)=O)cc2)cc1`, the result was inactive.
On the same count and under the same terms, the entry for `CC(O)CCCCn1c(=O)c2c(ncn2C)n(C)c1=O` (stereo not drawn) is “inactive”; for `O=Cc1ccc(C(=O)O)cc1` it is “inactive”; for `O=S(=O)(O)c1cc(I)c(O)c2ncccc12` it is “inactive”.
Take `CC(C)(C)c1ccc(C(=O)CCCCl)cc1`: the compound was called inactive.
Same read-out and setting: for `CC(C)(C)C(=O)CC(=O)C(C)(C)C` the value was “inactive”.
The same measure, in the same setting: for `C=CC(=O)CC` the value was “inactive”; for `CCCCC(O)/C=C(C)/C=C/C=C/C(=O)N1CCCC1=O` (stereo not drawn), “inactive”; for `CCN1CCN(C(=O)N[C@@H](C(=O)N[C@@H]2C(=O)N3[C@@H]2SC(C)(C)[C@H]3C(=O)O)c2ccccc2)C(=O)C1=O`, “inactive”.
On the same count and under the same terms, for `COc1ccc2cc(CCC(C)=O)ccc2c1` the value was “inactive”; for `c1coc(Cn2cccc2)c1`, “inactive”; for `CCC(C)c1nccnc1OC` (stereo not drawn), “inactive”.
For `C=C(C)C(=O)OCCOC1CC2CC1C1C=CCC21` (stereo not drawn), the call was inactive.
The same measure, in the same setting: for `Cc1ccc(OC(=O)CC(C)C)cc1` the value was “inactive”; for `COC(=O)c1c(C)cc(O)c(C)c1O`, “inactive”; for `O=CN1CCCCC1`, “inactive”.
For the compound `NS(=O)(=O)c1cc2c(cc1C(F)(F)F)NCNS2(=O)=O`, the compound was classed as inactive.
Same read-out and setting: the entry for `CC(=O)c1ccc(O)c(C(N)=O)c1` is “inactive”.
For `c1cc2ccc3ccc4ccc5cccc6c(c1)c2c3c4c56`, the activity change, negative = cytotoxicity was 0.555% [at 3.27 µM].
In the case of `O=C(O)/C=C(\CC(=O)O)C(=O)O`, the result was inactive.
On the same count and under the same terms, the entry for `Cc1cc(C)c(C)c(C)c1` is “inactive”; for `O=C1CC2(CCCC2)CC(=O)N1CCNCC1COc2ccccc2O1` (stereo not drawn) it is “inactive”.
Still for that read-out and setting: the entry for `CC[C@@]1(c2ccccc2)NC(=O)N(C)C1=O` is “inactive”.
Same read-out and setting: the entry for `C[C@@H]1CCC[C@H](C)N1CCCC(O)(c1ccccc1)c1ccccn1` (stereo partly drawn) is “inactive”; for `CCOC(=O)[C@H](CCc1ccccc1)N[C@H]1CS[C@H](c2cccs2)CN(CC(=O)O)C1=O` it is “inactive”.

The next test in a line: Caspase-3/7 induction in HepG2 cells by small molecules, qHTS assay (AID 1346978). Also: nearly all actives have a fitted effect of over 15% in size. Particulars: HepG2 caspase-3/7 activation, Caspase-Glo luminescence, 17 h; series mostly up to 92.4 µM. In outline:
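Wild-type HepG2 cells (2,000/well) were settled 5 h at 37 C, 5% CO2, then exposed to compounds in DMSO for 17 h. Caspase-3/7 activity was read by luminescence 30 min after adding Caspase-Glo 3/7 reagent at room temperature.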
Consider `Cc1nc2ccc(Cl)cc2[nH]1`, for which the compound was called inactive.
On the same count and under the same terms, for `CCOC(=O)c1ccc(N(C)C)cc1` the value was “inactive”; for `CC(C)(C)OC=O`, “inactive”; for `Cc1cc(=O)oc2cc(O[C@@H]3SC[C@@H](O)[C@H](O)[C@H]3O)ccc12`, “inactive”.
The same measure, in the same setting: for `COC(=O)N/N=C/c1c[n+]([O-])c2ccccc2[n+]1[O-]` the value was “inactive”; for `COC(=O)c1cc(Cl)c(NC(C)=O)cc1OC`, “inactive”; for `CC(=O)Nc1ccc(OCCOCCOc2ccc(NC(C)=O)cc2)cc1`, “inactive”.
The same measure, in the same setting: the entry for `CC(O)CCCCn1c(=O)c2c(ncn2C)n(C)c1=O` (stereo not drawn) is “inactive”; for `O=S(=O)(O)c1cc(I)c(O)c2ncccc12` it is “inactive”; for `C=CC(=O)CC` it is “inactive”.
As for `COc1ccc2cc(CCC(C)=O)ccc2c1`, the result was inactive.
The same measure, in the same setting: the entry for `O=CN1CCCCC1` is “inactive”; for `NS(=O)(=O)c1cc2c(cc1C(F)(F)F)NCNS2(=O)=O` it is “inactive”.
For the compound `c1cc2ccc3ccc4ccc5cccc6c(c1)c2c3c4c56`, the caspase activation was 1.34% [at 3.27 µM].
In the case of `Cc1cc(C)c(C)c(C)c1`, the compound was classed as inactive.
The same measure, in the same setting: the entry for `CN(C)CCC[C@@]1(c2ccc(F)cc2)OCc2cc(C#N)ccc21` is “inactive”.
Same read-out and setting: for `CCOC(=O)[C@H](CCc1ccccc1)N[C@H]1CS[C@H](c2cccs2)CN(CC(=O)O)C1=O` the value was “inactive”.

Another test can be described thus: Caspase-3/7 induction in CHO-K1 cells by small molecules, qHTS cell viability counter screen (AID 1346979). Also: nearly all actives have a fitted effect of over 35% in size. Also: potency is read from the fitted curve at half-maximal effect. Particulars: CellTiter-Fluor fluorescence, 17 h; series mostly up to 92.4 µM. In outline:
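Following a 5hr settling period, CHO-K1 cells at 1,500 per well received DMSO-dissolved compounds. Cell viability was quantified 16hr later by CellTiter-Fluor fluorescence, measured after 1hr with reagent at 37C.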
For `Cc1nc2ccc(Cl)cc2[nH]1`, the Potency was 17.2 µM (active).
Regarding `CCOC(=O)c1ccc(N(C)C)cc1`, the Potency result is “inactive”.
On the same count and under the same terms, the entry for `C[Si](C)(C)O[Si](O)(O)O` is “inactive”; for `CCC(C)SSC(C)CC` (stereo not drawn) it is “inactive”; for `CC(C)(C)OC=O` it is “inactive”.
Same read-out and setting: for `C=CCN(CC=C)CC=C` the value was “inactive”.
On the same count and under the same terms, for `COc1cc2nc(N3CCN(C(=O)C4CCCO4)CC3)nc(N)c2cc1OC` (stereo not drawn) the value was “inactive”.
For the compound `Cc1cc(=O)oc2cc(O[C@@H]3SC[C@@H](O)[C@H](O)[C@H]3O)ccc12`, the Potency result is “inactive”.
As to `COc1ccccc1N1CCN(CC(O)COc2cc(OC)c(OC)c(OC)c2)CC1` (stereo not drawn), the Potency result was “inactive”.
Take `COC(=O)N/N=C/c1c[n+]([O-])c2ccccc2[n+]1[O-]`: the Potency result is “inactive”.
On the same count and under the same terms, for `COC(=O)c1cc(Cl)c(NC(C)=O)cc1OC` the value was “inactive”.
As for `CC(=O)Nc1ccc(OCCOCCOc2ccc(NC(C)=O)cc2)cc1`, the Potency result is “inactive”.
Same read-out and setting: the entry for `CC(O)CCCCn1c(=O)c2c(ncn2C)n(C)c1=O` (stereo not drawn) is “inactive”.
Still for that read-out and setting: the entry for `O=Cc1ccc(C(=O)O)cc1` is “inactive”; for `O=S(=O)(O)c1cc(I)c(O)c2ncccc12` it is “inactive”; for `CC(C)(C)c1ccc(C(=O)CCCCl)cc1` it is “inactive”.
Same read-out and setting: the entry for `CC(C)(C)C(=O)CC(=O)C(C)(C)C` is “inactive”; for `C=CC(=O)CC` it is “inactive”.
In the case of `CCCCC(O)/C=C(C)/C=C/C=C/C(=O)N1CCCC1=O` (stereo not drawn), the Potency result is “inactive”.
Same read-out and setting: for `CCN1CCN(C(=O)N[C@@H](C(=O)N[C@@H]2C(=O)N3[C@@H]2SC(C)(C)[C@H]3C(=O)O)c2ccccc2)C(=O)C1=O` the value was “inactive”.
The same measure, in the same setting: for `COc1ccc2cc(CCC(C)=O)ccc2c1` the value was “inactive”; for `c1coc(Cn2cccc2)c1`, “inactive”.
Still for that read-out and setting: for `CCC(C)c1nccnc1OC` (stereo not drawn) the value was “inactive”; for `C=C(C)C(=O)OCCOC1CC2CC1C1C=CCC21` (stereo not drawn), “inactive”.
With `Cc1ccc(OC(=O)CC(C)C)cc1`, the Potency entry is “inactive”.
As for `O=CN1CCCCC1`, the Potency entry is “inactive”.
On the same count and under the same terms, for `CC(=O)c1ccc(O)c(C(N)=O)c1` the value was “inactive”.
Turning to `c1cc2ccc3ccc4ccc5cccc6c(c1)c2c3c4c56`, the activity change, negative = cytotoxicity is 14.9% [at 3.27 µM].
Regarding `O=C(O)/C=C(\CC(=O)O)C(=O)O`, the Potency entry is “inactive”.
Still for that read-out and setting: for `Cc1cc(C)c(C)c(C)c1` the value was “inactive”; for `O=C1CC2(CCCC2)CC(=O)N1CCNCC1COc2ccccc2O1` (stereo not drawn), “inactive”.
Same read-out and setting: for `CC[C@@]1(c2ccccc2)NC(=O)N(C)C1=O` the value was “inactive”; for `C[C@@H]1CCC[C@H](C)N1CCCC(O)(c1ccccc1)c1ccccn1` (stereo partly drawn), “inactive”; for `CN(C)CCC[C@@]1(c2ccc(F)cc2)OCc2cc(C#N)ccc21`, “inactive”.
Still for that read-out and setting: for `CCOC(=O)[C@H](CCc1ccccc1)N[C@H]1CS[C@H](c2cccs2)CN(CC(=O)O)C1=O` the value was “inactive”.
